The structures appear in SMILES notation. Values joined by “and” are separate entries in the source; they are usually repeats but may differ in a detail not shown here. Identical values can stand only once. Active and inactive are the calls of the source. Rule for the calls: active = hit-call score of the fitted dose curve at least 0.9, where 1 is the maximum; inactive = score below 0.9.

Read-out in assay [1]: Interferon-gamma inducible Protein 10 (IP10), CXCL10 (gene 3627)
Briefly: BSK_hDFCGF_IP10: BioMAP Diversity Plus: hDFCGF Assay for Interferon-gamma inducible Protein 10 (IP10) Biomarker Activity (AID 2283053). As to conditions: primary human foreskin fibroblasts; actives raise or lower the signal. An outline of the steps: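 IP-10 levels, quantified by ELISA, are taken from human foreskin fibroblast cultures 24 h after chemical treatment, with DMSO serving as negative control and baseline for bidirectional analysis.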

Read-out in assay [2]: Urokinase-type plasminogen activator receptor (uPAR), PLAUR (gene 5329)
Briefly: BSK_CASM3C_uPAR: BioMAP Diversity Plus: CASM3C Assay for Urokinase-type plasminogen activator receptor (uPAR) Biomarker Activity (AID 2283054).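 Note: cell-surface uPAR protein level quantified by ELISA.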 The conditions noted are these: primary human coronary artery smooth muscle cells; actives raise or lower the signal.

Read-out in assay [3]: Vascular cell adhesion molecule 1 (VCAM1), VCAM1 (gene 7412)
Briefly: BSK_CASM3C_VCAM1: BioMAP Diversity Plus: CASM3C Assay for Vascular cell adhesion molecule 1 (VCAM1) Biomarker Activity (AID 2283055).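 Note: VCAM-1 protein level quantified by ELISA on the cells.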 The conditions noted are these: primary human coronary artery smooth muscle cells; actives raise or lower the signal.

Read-out in assay [4]: Collagen III, COL3A1 (gene 1281)
In words: BSK_hDFCGF_CollagenIII: BioMAP Diversity Plus: hDFCGF Assay for Collagen III Biomarker Activity (AID 2283056). As to conditions: primary human foreskin fibroblasts; actives raise or lower the signal. In outline:
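ELISA readout of Collagen III in human dermal (foreskin) fibroblasts, taken 24 h post-treatment. Gain or loss relative to DMSO vehicle fitted in both directions.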

Read-out in assay [5]: Epidermal growth factor receptor (EGFR), EGFR (gene 1956)
Briefly: BSK_hDFCGF_EGFR: BioMAP Diversity Plus: hDFCGF Assay for Epidermal growth factor receptor (EGFR) Biomarker Activity (AID 2283057). As to conditions: primary human foreskin fibroblasts; actives raise or lower the signal. An outline of the steps:
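Measured by ELISA: EGFR levels on primary human foreskin fibroblasts 24 h after chemical treatment, analysed relative to DMSO with bidirectional fitting.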

Read-out in assay [6]: Interleukin-8 (IL8), CXCL8 (gene 3576)
In words: BSK_hDFCGF_IL8: BioMAP Diversity Plus: hDFCGF Assay for Interleukin-8 (IL8) Biomarker Activity (AID 2283058). The conditions noted are these: primary human foreskin fibroblasts; actives raise or lower the signal. In outline: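 IL-8 levels read by ELISA at 24 hours after dosing human skin fibroblast cultures. Parallel SRB staining assessed overt cytotoxicity, and gain or loss of signal was fitted against DMSO control.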

Assay [7] in a line: BSK_hDFCGF_Proliferation: Cell Proliferation Assessment in the BioMAP Diversity Plus: hDFCGF Assay (AID 2283059).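 Note: curves fitted for both rise and fall of signal versus DMSO baseline.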 The conditions noted are these: primary human foreskin fibroblasts. In outline:
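Total protein read at 560 nm after 0.1% SRB staining of TCA-fixed human skin fibroblasts, […]. Activity is fitted in both directions relative to DMSO as baseline.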

Read-out in assay [8]: Macrophage colony-stimulating factor (MCSF), CSF1 (gene 1435)
In words: BSK_hDFCGF_MCSF: BioMAP Diversity Plus: hDFCGF Assay for Macrophage colony-stimulating factor (MCSF) Biomarker Activity (AID 2283060). The conditions noted are these: primary human foreskin fibroblasts; actives raise or lower the signal. In outline:
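M-CSF levels read by ELISA at 24 h post-dosing in human skin fibroblasts. Parallel cultures stained with SRB assessed cytotoxicity at the same time point; response fitted in both directions against the DMSO baseline.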

Assay [9] is described as follows: BSK_hDFCGF_SRB: Viability Assessment in the BioMAP Diversity Plus: hDFCGF Assay (AID 2283061).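 Note: cells exposed to compound for 24 h before the read.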 As to conditions: primary human foreskin fibroblasts. In outline:
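Viability was read as total protein: after 10% TCA fixation, wells were stained with 0.1% sulforhodamine B and read at 560 nm. Primary human foreskin fibroblasts were dosed for 24 h, with bidirectional fitting versus DMSO.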

Read-out in assay [10]: TIMP metallopeptidase inhibitor 1 (TIMP1), TIMP1 (gene 7076)
In words: BSK_hDFCGF_TIMP1: BioMAP Diversity Plus: hDFCGF Assay for TIMP metallopeptidase inhibitor 1 (TIMP1) Biomarker Activity (AID 2283062). The conditions noted are these: primary human foreskin fibroblasts; actives raise or lower the signal. In outline:
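TIMP-1 measured by ELISA 24 h after chemical dosing of primary human skin fibroblasts, with gain or loss fitted relative to DMSO. Parallel SRB staining (560 nm) monitored overt cytotoxicity.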

Take `CCCCc1oc2ccccc2c1C(=O)c1cc(I)c(OCCN(CC)CC)c(I)c1`: the AC50 (as a rule, the concentration giving half of the maximal activity seen) in assay [1] was 8.78 µM (active); in assay [2] it was 13.7 µM (active); in assay [3], 25.3 µM (active); in [4] it was 7.23 µM (active); in assay [6] it was 10.3 µM (active); in assay [7], 3.97 µM (active). In addition, the AC50 was 6.99 µM (active) in assay [8], 4.64 µM (active) in assay [9] and 9.35 µM (active) in assay [10]. In addition, in [5], the result was inactive.

Turning to `CCCCCCCCCCCCCCCCCC[N+](C)(C)Cc1ccccc1`, the AC50 in assay [1] is 0.795 µM (active); in assay [2], 2.77 µM (active); in assay [3], 10 µM (active); in assay [4], 0.355 µM (active); in [6] it was 2.52 µM (active); in assay [7] it was 0.0156 µM (active). Moreover, the AC50 in [8] is 0.721 µM (active); in assay [9], 0.556 µM (active); in assay [10], 0.553 µM (active). Also, the outcome in assay [5] was inactive.

As for `CC(C)(C)c1ccc(O)c(O)c1`, the AC50 in assay [1] is 32.3 µM (active); in [3] it was 4.99 µM (active); in assay [4] it was 34.7 µM (active); in assay [7], 7.12 µM (active); in assay [8] it was 31.1 µM (active); in assay [9], 31.8 µM (active). Also, the AC50 in assay [10] is 31.6 µM (active). Also, the outcome in [2], in [5] and in assay [6] was inactive.

Take `O=C(NCc1ncc(C(F)(F)F)cc1Cl)c1c(Cl)cccc1Cl`: the outcome in [1], in assay [2], in assay [3], in assay [4], in assay [5] and in assay [6] was inactive. The outcome in [7], in [8], in [9] and in assay [10] was inactive.

`CC1=NN(c2ccccc2)C(=O)C1`: the outcome in [1], in assay [2], in assay [3], in assay [4], in [5] and in assay [6] was inactive. Also, the result in [7], in assay [8], in assay [9] and in assay [10] was inactive.

Take `CC[N+](CC)(CC)Cc1ccccc1`: the outcome in assay [1], in assay [2], in assay [3], in [4], in assay [5] and in assay [6] was inactive. In addition, the result in assay [7], in [8], in [9] and in [10] was inactive.

Regarding `N=C(N)c1ccc(OCCCCCOc2ccc(C(=N)N)cc2)cc1`, the AC50 in [1] is 17.5 µM (active); in [5], 29.1 µM (active); in assay [6], 20.9 µM (active); in [7], 12.1 µM (active); in [8] it was 20.6 µM (active); in [9], 25.8 µM (active). Further, the AC50 in assay [10] is 27.2 µM (active). Also, the outcome in [3] and in assay [4] was inactive.

With `CCCCCc1ccc(O)cc1`, the concentration at half-maximal activity (AC50) in assay [1] is 33.2 µM (active); in assay [2], 14.4 µM (active); in assay [3] it was 13.1 µM (active); in assay [4], 12.5 µM (active); in assay [5], 29.9 µM (active); in [7], 8.97 µM (active). The AC50 in [8] is 25.5 µM (active); in [9], 28.9 µM (active); in assay [10], 20 µM (active). Also, the outcome in assay [6] was inactive.

In the case of `COc1cccc(O)c1`, the outcome in [1], in assay [2], in assay [3], in [4], in assay [5] and in [6] was inactive. Also, the result in assay [7], in [8], in assay [9] and in assay [10] was inactive.

Consider `O=P(O)(O)CCC(F)(F)C(F)(F)C(F)(F)C(F)(F)C(F)(F)C(F)(F)F`, for which the outcome in assay [1], in assay [2], in [3], in assay [4], in assay [5] and in assay [6] was inactive. The outcome in [8], in assay [9] and in assay [10] was inactive. In assay [7], the concentration at half-maximal activity (AC50) is 15.8 µM (active) and 19.1 µM (active).

`CCCCCCCCCCCCOS(=O)(=O)O`: the AC50 was 26.3 µM (active) in [1]; 20 µM (active) in [5]; 16 µM (active) in [7]; 30.9 µM (active) in assay [8]; 28 µM (active) in assay [9]; 32 µM (active) in [10]. The result in assay [2], in assay [3], in [4] and in [6] was inactive.

On to `CN(C)c1ccc(C(=C2C=CC(=[N+](C)C)C=C2)c2ccccc2)cc1`, for which the AC50 in assay [1] was 0.0138 µM (active); in [2], 0.0461 µM (active); in assay [3], 0.554 µM (active); in assay [4], 1.23 µM (active); in [6], 2.67 µM (active); in assay [7], 0.0173 µM (active). Besides, the AC50 in [8] was 0.0319 µM (active); in assay [9], 0.0082 µM (active); in assay [10], 0.0082 µM (active). In addition, the outcome in [5] was inactive.

For the compound `Cc1ccc(C(=O)c2ccccc2)cc1`, the AC50 was 33.1 µM (active) in [1]; 33.8 µM (active) in assay [4]; 32.4 µM (active) in [7]; 29.3 µM (active) in [8]; 31.4 µM (active) in assay [10]. Also, the result in assay [2], in [3], in [5], in assay [6] and in [9] was inactive.

With `NC(=NCCCCCCN=C(N)/N=C(\N)Nc1ccc(Cl)cc1)/N=C(\N)Nc1ccc(Cl)cc1`, the AC50 in assay [1] was 8.17 µM (active); in [2], 4.86 µM (active); in [3], 9.65 µM (active); in assay [4] it was 1.18 µM (active); in assay [7], 1.44 µM (active); in assay [8], 4.84 µM (active). Further, the results for the AC50 in assay [9] and in assay [10] were 4.77 µM (active) and 6.5 µM (active), respectively. In [6], the result was inactive.

On to `COC1=CC(=O)C[C@@H](C)[C@]12Oc1c(Cl)c(OC)cc(OC)c1C2=O`, for which the outcome in [1], in assay [2], in [3], in [4], in assay [5] and in assay [6] was inactive. Further, the outcome in [7], in assay [8], in assay [9] and in [10] was inactive.

The values are drawn from PubChem BioAssay (EPA / NIEHS).
